Test [1] is described as follows: inhibitors of TNFa-induced NFkB p65 translocation, primary screen, imaging, HUVEC, MLSMR starter and 10KST1 sets (AID 438).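 For inhibition: signal is the nuclear over cytoplasmic p65 intensity ratio per well.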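 Note: compound added about 3h40 before a 20 min TNFalpha stimulation.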 The conditions noted are these: HUVEC TNFa-induced p65 nuclear translocation; cell count: measured here: nuclei count (cytotoxicity indicator), at 2.08 µM; inhibition: at 2 µM, stronger effect = higher value, 0% TNFa-plus-vehicle, 100% no-TNFa wells.
A short description of test [2]: inhibitors of mutant huntingtin aggregation, primary screen, imaging, exon1htt(103Q)mCFP cells, high-content imaging (AID 483;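 active = visual image review flags a hit and inhibition of aggregation exceeds 20%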;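 note: compound exposure lasted 3 days before fixation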;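 for nuclei count: percent of the per-plate median nuclei count of sample wells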). The conditions noted are these: exon1htt(103Q)mCFP cell line, aggregate imaging, at 2 µM; inhibition of aggregation: stronger effect = higher value; nuclei count: measured here: cell count, toxicity.
Test [3] is described as follows: inhibitors of E-selectin induction by TNFa, primary screen, imaging, HUVEC, immunofluorescence, MLSMR starter and 10KST1 sets (AID 487;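 active = visually confirmed hit in the image check and inhibition above 20%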;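 for inhibition: signal is fraction of cell area covered by stained E-selectin grains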;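 for nuclei count: 100% = median nuclei count of all wells on the same plate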). To be noted: HUVEC TNFalpha-induced E-selectin immunofluorescence imaging, at 2 µM; inhibition: stronger effect = higher value; nuclei count: measured here: cell number, toxicity.
The target in test [4] is Voltage-gated potassium channel subunit beta-2 (Rattus norvegicus) (UniProt P62483). The experiment in a line: KvBeta enzyme negative modulators, primary screen, biochemical, NADPH fluorescence (AID 622;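 active = fluorescence slope higher than the sample average by over 3 SD, cut at about -0.22 in these data, passing the limit was not always enough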;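 note: slope of raw intensity against log time taken from 70 to 1610 s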). To be noted: recombinant KvBeta, 4-cyanobenzaldehyde reduction, at 10 µM, stronger effect = higher value.
For test [5] the target is unchanged. Description: KvBeta positive modulators, primary screen, biochemical, NADPH fluorescence (AID 623;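 active = NADPH fluorescence slope more negative than the mean of all samples by about 3 SD, 99.7% confidence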;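 note: fluorescence intensity change per second fitted from 20 to 320 s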). To be noted: Recombinant KvBeta, NADPH fluorescence decrease slope, 10 min; at 10 µM; stronger effect = lower value.
The target of test [6] is Alpha-2C adrenergic receptor (Homo sapiens) (UniProt P18825). The experiment in a line: modulators of alpha2C/GIRK thallium flux, primary screen, cell-based, HEK293 alpha2C/GIRK1/2 (AID 624;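 active = fluorescence slope after compound addition differing from the mean of all screened samples at 99.7% confidence, in either direction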;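 note: slope of fluorescence ratio to pre-addition baseline per second over 15 to 24 s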). To be noted: thallium flux BTC fluorescence, at 10 µM, actives lie on both sides.
Test [7] can be described thus: inhibitors of Sendai virus-induced IRF3 signaling, primary screen, TLR/RLR signaling modifier project, cell-based, Sendai virus stimulus, luciferase, 10K MLSCN set (AID 602276;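 active = inhibition at or above 50% at 10 µM; inactive = inhibition below 50%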;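 note: firefly luciferase from ISG56 promoter only with Renilla not read in this screen; 0% = Sendai virus plus DMSO and 100% = medium plus DMSO without virus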). To be noted: HEK293 RL24 IRF3 luciferase reporter, at 10 µM, stronger effect = higher value.
Test [8] in a line: inhibitors of poly I:C-induced TLR3 signaling, primary screen, cell-based, poly I:C stimulus, luciferase, 10K MLSCN set (AID 602277;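 active = inhibition of the reporter signal at or above 50%; inactive = inhibition below 50%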). The conditions noted are these: HEK293-TLR3 RL24 IRF3 luciferase reporter, at 10 µM, stronger effect = higher value.

The source made the active and inactive calls.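 Rule for the calls, unless noted: active = inhibition above 20% together with a positive visual image hit; inconclusive = visual image hit but inhibition not above 20%; inactive = no visual image hit.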

Sequence of Alpha-2C adrenergic receptor (Homo sapiens) (P18825 whole entry, looked up): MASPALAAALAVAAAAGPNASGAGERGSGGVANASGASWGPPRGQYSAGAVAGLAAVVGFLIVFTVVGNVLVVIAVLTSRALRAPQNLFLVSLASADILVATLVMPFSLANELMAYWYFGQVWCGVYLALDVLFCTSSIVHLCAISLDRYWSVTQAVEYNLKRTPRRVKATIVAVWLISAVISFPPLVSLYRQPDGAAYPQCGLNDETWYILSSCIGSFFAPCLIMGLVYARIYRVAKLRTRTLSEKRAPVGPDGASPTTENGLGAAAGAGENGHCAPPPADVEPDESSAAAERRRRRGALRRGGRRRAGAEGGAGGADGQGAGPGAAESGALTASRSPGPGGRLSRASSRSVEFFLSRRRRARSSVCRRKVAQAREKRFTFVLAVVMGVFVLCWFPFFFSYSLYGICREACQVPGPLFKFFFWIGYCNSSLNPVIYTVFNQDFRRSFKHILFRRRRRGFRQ
Sequence of Voltage-gated potassium channel subunit beta-2 (Rattus norvegicus) (P62483 whole entry, looked up): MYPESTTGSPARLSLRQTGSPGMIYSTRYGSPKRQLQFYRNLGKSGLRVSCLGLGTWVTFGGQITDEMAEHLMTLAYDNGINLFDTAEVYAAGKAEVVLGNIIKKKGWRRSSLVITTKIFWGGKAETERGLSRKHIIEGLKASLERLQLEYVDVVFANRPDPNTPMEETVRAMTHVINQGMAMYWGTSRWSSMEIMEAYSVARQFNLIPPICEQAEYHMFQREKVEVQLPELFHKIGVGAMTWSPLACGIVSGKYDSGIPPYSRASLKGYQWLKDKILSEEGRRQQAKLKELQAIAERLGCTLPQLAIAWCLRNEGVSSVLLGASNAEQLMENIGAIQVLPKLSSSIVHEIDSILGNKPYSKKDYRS

Turning to `CCOC(=O)N1CCN(c2cc(=O)n(-c3cccc(Br)c3)c(=O)[nH]2)CC1`, the cell count in test [1] came out at 532. The inhibition was -10.1% (inactive) in test [1], -13.2% (inactive) in test [3], -10.2% (inactive) in test [7] and 15.4% (inactive) in test [8]. Moreover, in test [2], the inhibition of aggregation is 0.9% (inactive). The nuclei count in test [2] was 55.8%; in test [3], 89.5%. In test [4], the fluorescence slope is -0.564 (inactive). Moreover, in test [5], the NADPH fluorescence slope was -2e-05 (inactive). In test [6], the slope is 0.00721 (inactive).
For the compound `COc1ccc2[nH]c(=O)c(CN(Cc3cccs3)S(=O)(=O)c3cccc4nsnc34)cc2c1`, the cell count in test [1] worked out at 510. The inhibition was -4.2% (inactive) in test [1], -68.8% (inactive) in test [3], 8.33% (inactive) in test [7] and 71.5% (active) in test [8]. Moreover, the inhibition of aggregation in test [2] was -15.3% (inactive). Further, the nuclei count in test [2] and in test [3] was 110% in each case. For the same compound, the fluorescence slope in test [4] is -0.523 (inactive). Moreover, in test [5], the NADPH fluorescence slope is -0.000153 (inactive). In addition, in test [6], the slope is 0.00524 (inactive).
Regarding `CC(C)CC1NC(=O)N(CC(=O)N2CCN(S(=O)(=O)c3ccc(Cl)cc3)CC2)C1=O` (stereo not drawn), in test [1], the cell count is 716. In addition, the inhibition in test [1] is 4% (inactive); in test [3] it was -35.6% (inactive); in test [7] it was 15.2% (inactive); in test [8] it was -5.28% (inactive). The inhibition of aggregation in test [2] was 11.8% (inactive). In addition, the nuclei count stood at 93% in test [2] and 76.3% in test [3]. Also, the fluorescence slope in test [4] is -0.416 (inactive). In addition, the NADPH fluorescence slope in test [5] is 4.2e-06 (inactive). For the same compound, the slope in test [6] is 0.00417 (inactive).
As to `O=C1CC(N2CCOCC2)C(=O)N1c1ccccc1Cl` (stereo not drawn), the cell count in test [1] is 386. Besides, the inhibition in test [1] is -0.6% (inactive); in test [3], -25.3% (inactive); in test [7] it was 9.93% (inactive); in test [8], 18% (inactive). Besides, the inhibition of aggregation in test [2] is 13.9% (inactive). For the same compound, the nuclei count is 96.9% in test [2] and 128% in test [3]. Moreover, the fluorescence slope in test [4] is -0.338 (inactive). The NADPH fluorescence slope in test [5] was 1.7e-05 (inactive). The slope in test [6] is 0.00688 (inactive).
Regarding `O=C(O)C1CCCN1C(=O)c1cccs1` (stereo not drawn), in test [1], the cell count amounted to 367. Besides, the inhibition in test [1] is -18.4% (inactive); in test [3], -53% (inactive); in test [7], 5.87% (inactive); in test [8], 10.7% (inactive). Also, the inhibition of aggregation in test [2] was -4.2% (inactive). For the same compound, the nuclei count in test [2] is 105%; in test [3], 117%. Moreover, in test [4], the fluorescence slope is -0.487 (inactive). Further, in test [5], the NADPH fluorescence slope is -7.9e-05 (inactive). For the same compound, in test [6], the slope is 0.00489 (inactive).
For the compound `O=C(Oc1cccc2cccnc12)c1cccc(-n2cnnn2)c1`, in test [1], the cell count amounted to 461. Further, the inhibition in test [1] is 2.7% (inactive); in test [3] it was -16.1% (inactive); in test [7] it was 15% (inactive); in test [8], 24.5% (inactive). In addition, the inhibition of aggregation in test [2] is -8.5% (inactive). Moreover, the nuclei count in test [2] was found to be 105%; in test [3], 93.4%. In test [4], the fluorescence slope is -0.494 (inactive). In addition, in test [5], the NADPH fluorescence slope was -3.7e-05 (inactive). In addition, the slope in test [6] was 0.00392 (inactive).
For the compound `CCOC(=O)N1CCN(S(=O)(=O)c2ccc(OCC)c(C)c2)CC1`, in test [1], the cell count is 604. Also, the inhibition in test [1] was -11.1% (inactive); in test [3], 8.2% (inactive); in test [7], 0.885% (inactive); in test [8], 11.9% (inactive). Moreover, in test [2], the inhibition of aggregation was -7.7% (inactive). The nuclei count in test [2] came to 106%; in test [3], 102%. In addition, in test [4], the fluorescence slope is -0.625 (inactive). Besides, in test [5], the NADPH fluorescence slope was -3.8e-06 (inactive). In addition, in test [6], the slope is 0.00615 (inactive).
Turning to `COc1cccc(C2C(C(=O)c3ccc(C)o3)=C(O)C(=O)N2CCCN(C)C)c1` (stereo not drawn), in test [1], the cell count worked out at 239. The inhibition in test [1] was -10.9% (inactive); in test [3], -110% (inactive); in test [7], 10.4% (inactive); in test [8] it was 15.6% (inactive). For the same compound, in test [2], the inhibition of aggregation was 45.3% (active). Besides, the values for the nuclei count in test [2] and in test [3] were 83.9% and 111%, respectively. Also, in test [4], the fluorescence slope was -0.592 (inactive). Further, the NADPH fluorescence slope in test [5] was -5.1e-05 (inactive). Also, the slope in test [6] was 0.00639 (inactive).
As for `COC(=O)CNC(=O)COC(=O)c1cc(Cl)cc(Cl)c1N`, the cell count in test [1] came out at 473. Also, the inhibition was 4.7% (inactive) in test [1], -81.4% (inactive) in test [3], -8.86% (inactive) in test [7] and 3.33% (inactive) in test [8]. Besides, the inhibition of aggregation in test [2] was -2% (inactive). Also, the nuclei count came to 112% in test [2] and 123% in test [3]. Moreover, the fluorescence slope in test [4] is -0.41 (inactive). Also, the NADPH fluorescence slope in test [5] is 1.6e-05 (inactive). Moreover, the slope in test [6] was 0.0054 (inactive).
In the case of `COC(C)(C)c1cc(C(C)(C)C)nc(N)n1`, the cell count in test [1] came to 433. Moreover, the inhibition is 12% (inactive) in test [1], -28.8% (inactive) in test [3], 6.59% (inactive) in test [7] and 24.6% (inactive) in test [8]. Besides, in test [2], the inhibition of aggregation was 9.5% (inactive). The nuclei count stood at 103% in test [2] and 129% in test [3]. For the same compound, the fluorescence slope in test [4] is -0.385 (inactive). The NADPH fluorescence slope in test [5] was -7.8e-05 (inactive). Further, the slope in test [6] was 0.00615 (inactive).
On to `c1ccc2c(c1)sc1nnnn12`, for which the cell count in test [1] was found to be 375. For the same compound, the inhibition in test [1] was -2.1% (inactive); in test [3], -109% (inactive); in test [7] it was 18% (inactive); in test [8], 27.2% (inactive). For the same compound, the inhibition of aggregation in test [2] is -24.6% (inactive). Further, the nuclei count in test [2] came to 112%; in test [3] it was 115%. Besides, the fluorescence slope in test [4] was -0.555 (inactive). The NADPH fluorescence slope in test [5] was -7.2e-05 (inactive). In addition, in test [6], the slope is 0.00357 (inactive).
For `Cc1oc(C(=O)O)cc1CSCc1cc(C(=O)O)c(C)o1`, the cell count in test [1] was 403. Also, the inhibition was -9.3% (inactive) in test [1], -15.5% (inactive) in test [3], -20.7% (inactive) in test [7] and -5.67% (inactive) in test [8]. For the same compound, the inhibition of aggregation in test [2] is -21.1% (inactive). Moreover, the nuclei count in test [2] came to 102%; in test [3] it was 118%. Moreover, the fluorescence slope in test [4] is -0.508 (inactive). In addition, the NADPH fluorescence slope in test [5] is 3.2e-05 (inactive). Further, the slope in test [6] was 0.00721 (inactive).
With `COC(=O)CSc1nnc(-c2cccs2)n1-c1ccc(Cl)cc1`, in test [1], the cell count turned out to be 347. Further, the inhibition in test [1] is 12.8% (inactive); in test [3], -50.2% (inactive); in test [7], 17% (inactive); in test [8], 15.7% (inactive). Further, the inhibition of aggregation in test [2] is 10.2% (inactive). Besides, the nuclei count in test [2] was 106%; in test [3], 119%. Moreover, the fluorescence slope in test [4] was -0.482 (inactive). In test [5], the NADPH fluorescence slope is -1.6e-05 (inactive). The slope in test [6] was 0.00413 (inactive).

The values are drawn from PubChem BioAssay.
